ALDH1A1 block: qHTS Assay for Inhibitors of Aldehyde Dehydrogenase 1 (ALDH1A1). Aldehyde dehydrogenase 1A1 (Homo sapiens), P00352. Purified ALDH1A1, NADH fluorescence, propionaldehyde substrate. Potency, µM (doses to about 75.3 µM), inactives show top-dose activity, negative = inhibition, hits mostly inhibitors. 220,000 tested, 7.3% active. AID 1030, 2008;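 also: potency is read from the fitted curve at half-maximal effect; plate controls were no enzyme wells and a reference inhibitor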
PNC assembly inh: High Content Assay for Compounds that inhibit the Assembly of the Perinucleolar Compartment | PC3M PTB-GFP, PNC prevalence imaging, 16 h; hits give low values | activity change (PNC), negative = inhibition, % at 10 µM | 140,000 tested, 3.1% active;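 active = readout at or below -70, meaning at least 70% loss of cells showing the perinucleolar compartment, a nuclear body marking cancer cells; inconclusive = readout between -30 and a set limit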;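 also: plate controls were DMSO wells for no effect and camptothecin positive control wells for full effect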
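Compounds are pinned in duplicate onto adhered PC3M cells stably expressing GFP-tagged PTB and incubated 16 h at 37 C. Cells are then fixed, nuclei stained with Hoechst, and PNC-positive cells counted.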
Lamin A splicing: qHTS Assay for Modulators of Lamin A Splicing | HeLa LMNA splicing GFP/RFP minigene ratio, 48 h | Potency, µM (series often up to 46.1 µM), inactives show at the highest dose ratio change, negative = inhibition, usual class: inhibitors | 200,000 tested, 0.01% active; active = well fitted inhibition curve with a large enough effect in the signal ratio, with a control signal flat, not every such curve was filed as active; inconclusive = small, poorly fitted or top-dose-only effect, or effect the other way, or a change in a side signal; the % refers to the signal ratio; also: potency is read from the fitted curve at half-maximal effect
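Read-out is the ratio of GFP to DsRed2 object intensity, acquired by 488 nm laser-scanning cytometry on HeLa lamin A-EGFP minigene reporter cells. Compound incubation 48 hrs at 37 °C in Opti-MEM with 2% FBS; DMSO 0.5% final.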
KinaseGlo FLuc: Counterscreen for Luciferase (Kinase-Glo TM) Inhibition; Kinase-Glo luciferase, ATP luminescence, 8 min; AID 1379, 2008; Luciferin 4-monooxygenase (Photuris pensylvanica), Q27757; 200,000 tested, 0.28% active; Potency, µM (series often up to 38.3 µM), for the others: at the highest dose activity change, negative = inhibition, most hits filed as inhibitors; active = well fitted inhibition curve with a large enough effect; inconclusive = small, poorly fitted or top-dose-only effect; also: potency is read from the fitted curve at half-maximal effect; nearly all actives have a fitted effect of over 60% in size
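Recombinant Kinase-Glo luciferase, 10 uM ATP (linear range), luciferin; imidazole pH 7.2 / KCl / MgCl2 / Tween / BSA buffer; 8 min RT; luminescence.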
HPGD block: qHTS Assay for Inhibitors of HPGD (15-Hydroxyprostaglandin Dehydrogenase); purified HPGD, NADH fluorescence kinetic, PGE2 substrate; 150,000 tested, 4.3% active; 15-hydroxyprostaglandin dehydrogenase [NAD(+)] (Homo sapiens), P15428; Potency, µM, without a hit: at the top dose activity change, negative = inhibition, most hits filed as inhibitors; also: potency is read from the fitted curve at half-maximal effect
Target sequence (P15428 whole entry, looked up): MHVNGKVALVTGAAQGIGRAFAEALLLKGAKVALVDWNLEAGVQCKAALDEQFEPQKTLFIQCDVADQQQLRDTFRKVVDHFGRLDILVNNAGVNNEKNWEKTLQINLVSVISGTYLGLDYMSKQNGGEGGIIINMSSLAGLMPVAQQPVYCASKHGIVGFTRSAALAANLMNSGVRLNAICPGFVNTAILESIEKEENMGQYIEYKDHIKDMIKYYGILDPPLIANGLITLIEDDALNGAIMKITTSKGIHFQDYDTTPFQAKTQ
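20 nM HPGD preincubated 15 min at room temperature with compound in 50 mM Tris-HCl pH 8, 0.01% Tween 20. Started with 1 mM NAD+ and 30 uM prostaglandin E2; NADH fluorescence (360/450 nm) read 5 times over 30-s intervals, last minus first.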
* hit, by the source's call; ? = inconclusive; / = no result given; [ ] = another dose, or the depositor's remark. Rows were chosen to be rich in hits. Some 10% of all compounds tested hit in one or more screens of this group. Unless noted, calls follow the shape of the dose curve; as a rule, active = well fitted inhibition curve with a large enough effect (not every such curve was filed as active); inconclusive = small, poorly fitted or top-dose-only effect, or another doubt; inactive = no such curve, though single readings can be large or run the other way. Unless noted, % is scaled to controls: 0 for no effect and ±100 for the full control effect.

SMILES	ALDH1A1 block	PNC assembly inh	Lamin A splicing	KinaseGlo FLuc	HPGD block
CCOC(=O)c1ccc2c(c1)N(CC(=O)Nc1ccc(C)cc1C)C(=O)c1ccccc1S2	/	/	-15%[46 µM]	/	/
COc1ccc2c(=O)c(-c3ccccc3)c(C)oc2c1	?	30	7%	-6%	-9%
COc1cc(C2NC(=S)NC3=C2CCc2ccccc23)cc(OC)c1OC (stereo not drawn)	?	?	-9%	0%	-15%
Cn1c(=O)c(Nc2ccc(O)cc2)c2c3c(cccc31)C(=O)c1ccccc1-2	-2%	-18	-17%	-14%	25µM*
Cc1ccc2nc(N3C(=O)C(O)=C(C(=O)c4ccco4)C3c3cccs3)sc2c1 (stereo not drawn)	?	-11	1%	0%	14µM*
Cc1noc(C)c1CSc1nc2ccccc2s1	?	32	-4%	-1%	-16%
C[C@H](CCC(=O)NCC(=O)O)C1CC[C@H]2C3CC[C@@H]4C[C@H](O)CC[C@]4(C)C3C[C@H](O)[C@]12C (stereo partly drawn)	4%	/	/	/	/
CC(C)CO/N=C1/C[C@@H](O)[C@@H](O)[C@@H]2[C@@H]3C(=O)N(C(C)(C)C)C(=O)[C@H]3CC[C@H]12	8%[13.5 µM]	/	/	/	/
O=C(c1nc2ccccn2c1CN1CCC(Cc2ccccc2)CC1)N1CCCC1	11µM*	/	/	4%	/
CC(NC(=O)/C(=C\c1cccc([N+](=O)[O-])c1)NC(=O)c1ccco1)C(=O)O (stereo not drawn)	6.3µM*	93	8%[0.0737 µM]	-6%	28µM*
O=C(ON=C1CCN(c2ccc([N+](=O)[O-])cc2)CC1)c1ccccc1	?	24	0%	-2%	-6%
O=C1Nc2ccc(S(=O)(=O)N3CCCC3)c3cccc1c23	?	-10	?	3%	-22%
CN(C)c1ccc(/C=N/NC(=O)C2COc3ccccc3O2)o1 (stereo not drawn)	22µM*	13	1%	0%	-11%
O=C(Nc1nccs1)c1ccc(-c2ccccc2Cl)o1	25µM*	?	-21%	-14%	?
CC1CCCC(C)N1/N=C/C=C/c1ccccc1[N+](=O)[O-] (stereo not drawn)	3.5µM*	/	-16%[46 µM]	2%	/
Cc1ccc(C(=O)Nc2ncc3c(Cl)cccc3n2)cc1	-7%	?	0%	11µM*	-4%
Cc1ccc(C(=O)NN2C(=O)CSC2=S)cc1	1%	-84*	-9%	3%	-12%
COCCCn1c(=O)/c(=C\c2ccccc2OC(F)F)s/c1=C(/C#N)C(N)=O	2%	/	?	-2%	/
Cc1ccc(-c2n[nH]c(=S)n2/N=C/c2ccc(C)o2)cc1	?	19	-3%	2%	13µM*
CO[C@H]1COC(=O)[C@H](C)NC(=O)[C@@H](C)COC(=O)[C@H]2CCCN2C(=O)C/C=C\[C@H]1C	9%[13.5 µM]	/	/	/	/
COc1ccccc1-c1oc2ccccc2c(=O)c1OC	-8%	/	/	4%	7%
Cc1ccc(NC(=O)C(Nc2cccc(C)c2)c2ccccc2)cc1 (stereo not drawn)	28µM*	16	?	-2%	-13%
COc1ccccc1N1CCN(CC2CN3C(=O)N(C)c4ccccc4C3=N2)CC1 (stereo not drawn)	0%	/	/	/	/
O=c1c2ccccc2sn1-c1nccs1	13µM*	/	?	-12%	/
NC(=O)C1CCN(C2=C(Cl)C(=O)c3ccccc3C2=O)CC1	?	-23	?	?	14µM*
SMILES	ALDH1A1 block	PNC assembly inh	Lamin A splicing	KinaseGlo FLuc	HPGD block
CCCCn1nnc(NC(=S)NC(=O)c2ccc(-c3cccc(Cl)c3Cl)o2)n1	3.5µM*	-11	-1%	/	/
O=C(O)c1ccccc1OP(=O)(O)O	?	/	-7%	-3%	?
O=C(COc1ccc(Cl)cc1)N1CCN(c2ccc([N+](=O)[O-])c(N3CCOCC3)c2)CC1	?	-2	?	1%	-10%
O=C(COC(=O)c1ccc(Br)o1)Nc1ncc(Cl)cc1Cl	19µM*	/	24%[46 µM]	-2%	/
CCc1cccc2c(C(=O)CCl)c[nH]c12	8.9µM*	?	?	/	/
CCC(CC)NC(=O)COC(=O)c1cc(Br)ccc1Cl	4%	?	-4%	-1%	32µM*
CC(C)c1ccc(/C=N/NC(=O)c2nnn(-c3nonc3N)c2CSC2=NCCS2)cc1	20µM*	28	?	1%	-21%
C=CCNC(=O)c1onc(CSc2ccc(C(C)C)cc2)c1C(=O)O	-11%	80	?	4%	14µM*
CC(C)NC(=O)c1ccc2c(=O)n(CC3CCCO3)c(=S)[nH]c2c1 (stereo not drawn)	1.4µM*	/	/	1%	/
CN(C)CCCNC(=O)C(=O)NCC(c1ccc2c(c1)OCO2)N1CCOCC1 (stereo not drawn)	/	/	5%[46 µM]	/	/
COc1ccc(CNC(=O)c2sc(=S)n(-c3ccc(OC)cc3)c2N)cc1	19µM*	?	-7%	-3%	32µM*
O=C(CCc1ccccc1)N1CCN(CCO)CC1	5%	-89*	-2%	-1%	4%
CC1CCC2(OC1)OC1CC3C4CC[C@@H]5CC(O)CC[C@@]5(C)C4CC(=O)[C@]3(C)C1C2C (stereo partly drawn)	-2%	/	/	-4%	-12%
C[C@@H]1C[C@H]2[C@H]3C[C@@H](F)C4=CC(=O)C=C[C@]4(C)[C@@]3(Cl)[C@@H](O)C[C@@]2(C)[C@@H]1C(=O)COC(=O)C(C)(C)C	11%[20.9 µM]	/	-8%	1%[17.1 µM]	-12%
CCOc1ccc(OCC)c(S(=O)(=O)NC2CC(C)(C)NC(C)(C)C2)c1	15%	/	-15%[46 µM]	-1%	/
CC[C@H]1C2=C3C(CC[C@H]4C(OCc5ccc(F)cc5C(F)(F)F)OC[C@](C)([C@@H]34)N(C(=O)OC(C)(C)C)C2)C2COC(=O)OCC21 (stereo partly drawn)	-8%	/	/	-4%	-12%
COc1ccc(C(=O)Nc2ccc3nc(SCc4ccc(C)cc4)sc3c2)cc1	/	/	20%[46 µM]	/	/
O=C(Nc1ccon1)c1ccc2c(c1)OCO2	-10%	?	-12%	-9%	18µM*
CNc1ccccc1C(=O)N1CCc2c([nH]c3ccccc23)C1=O	?	/	?	-4%	?
CCOC(=O)c1c(C)n(C)c2ccc(OC)c(NC(=O)CN3CCSCC3)c12	3%	-105*	2%	-6%	-8%
CCCCCn1ccc(=N)cc1	?	-84*	?	-2%	-1%
Cn1c(N)c(C(=O)COC(=O)c2ccc(Cl)c(S(=O)(=O)N3CCCCC3)c2)c(=O)n(C)c1=O	9%	67	-9%	0%	16µM*
O=C(NCCc1ccccc1)c1ccc(Cn2c(SCc3ccccc3)nc3cccnc32)cc1	/	/	3%[46 µM]	/	/
